Insulin prom up = MIN6 insulin promoter up-regulation | MIN6 insulin promoter-GFP reporter, high-content imaging; stronger effect = higher value | z-score at 5 µM | 0.3% of 190,000 active;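 active = z-score above 3 at 5 µM with at least 500 cells counted in the well; inconclusive = wells under 500 cells, flagged as cytotoxic or low count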
Insulin prom inh = TRM-6 insulin promoter activity inhibition; TRM-6 cells (human fetal islet line), insulin promoter-eGFP reporter, imaging; reporter expression induced with tamoxifen; inhibition, % at 2 µM; 0.9% of 130,000 active; AID 1273;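 active = inhibition above the mean plus 3 SD, with well images judged a real hit on visual review, cut at about 60% in these data, passing the limit was not always enough; inconclusive = inhibition over the cutoff but images rejected on review; inactive = inhibition not above the cutoff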
Cl transport mod = modulators of human KCC2 chloride dependent transport. AID 1456. 2.2% of 190,000 active. KCC2 cells, thallium flux FluoZin-2 fluorescence. B-score of Tl+ flux slope (higher = more flux/activation; lower = inhibition) at 10 µM;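 active = thallium flux slope and its plate-corrected score both differing from the plate sample mean at a set confidence after two filtering rounds, in either direction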;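 note: slope of fluorescence scaled to starting intensity during 10 to 20 s after thallium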
Target sequence (Q9H2X9 whole entry, looked up): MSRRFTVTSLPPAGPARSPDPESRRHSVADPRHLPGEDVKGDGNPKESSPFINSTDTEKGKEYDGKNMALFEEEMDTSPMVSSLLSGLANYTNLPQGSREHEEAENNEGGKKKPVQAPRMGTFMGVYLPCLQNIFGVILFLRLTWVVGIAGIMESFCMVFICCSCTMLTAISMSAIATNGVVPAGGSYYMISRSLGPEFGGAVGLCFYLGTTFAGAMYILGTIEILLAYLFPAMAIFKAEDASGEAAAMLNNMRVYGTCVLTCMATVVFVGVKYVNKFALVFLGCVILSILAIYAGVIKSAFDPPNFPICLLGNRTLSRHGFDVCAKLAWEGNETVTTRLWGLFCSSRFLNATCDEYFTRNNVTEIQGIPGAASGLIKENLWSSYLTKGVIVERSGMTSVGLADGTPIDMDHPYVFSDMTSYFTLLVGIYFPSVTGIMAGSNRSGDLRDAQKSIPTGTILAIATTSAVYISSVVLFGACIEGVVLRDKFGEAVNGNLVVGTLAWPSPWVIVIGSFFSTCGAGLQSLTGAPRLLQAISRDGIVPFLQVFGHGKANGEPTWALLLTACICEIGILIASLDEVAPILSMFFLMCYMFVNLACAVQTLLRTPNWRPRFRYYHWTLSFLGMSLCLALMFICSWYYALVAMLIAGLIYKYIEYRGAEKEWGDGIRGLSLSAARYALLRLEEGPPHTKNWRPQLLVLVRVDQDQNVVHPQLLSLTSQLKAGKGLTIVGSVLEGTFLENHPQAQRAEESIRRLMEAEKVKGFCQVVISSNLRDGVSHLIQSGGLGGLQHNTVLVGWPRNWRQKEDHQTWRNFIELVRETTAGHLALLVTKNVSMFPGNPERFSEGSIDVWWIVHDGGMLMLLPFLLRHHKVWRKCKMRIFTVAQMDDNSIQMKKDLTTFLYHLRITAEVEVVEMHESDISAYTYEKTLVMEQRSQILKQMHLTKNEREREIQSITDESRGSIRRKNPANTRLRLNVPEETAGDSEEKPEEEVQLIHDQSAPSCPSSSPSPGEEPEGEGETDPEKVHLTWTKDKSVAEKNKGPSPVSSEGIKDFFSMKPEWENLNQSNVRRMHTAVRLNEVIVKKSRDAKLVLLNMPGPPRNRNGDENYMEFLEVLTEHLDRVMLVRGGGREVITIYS
WT yeast gro inh = growth inhibition of WT yeast, mitochondrial fusion screen. mitochondrial fusion phenotypic screen, WT strain. inhibition, % at 10 µM. 2.1% of 190,000 active; in the data active = inhibition above about 58%; tested in S. cerevisiae
ROMK mod = modulates human ROMK potassium channel activity. P48048. Tet-inducible ROMK, thallium flux fluorescence; actives lie on both sides. B-score at 10 µM. 2% of 130,000 active. AID 1918;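 active = signal ratio slope over the read window, or its plate-corrected B-score, at least 3 SD from the plate mean, either direction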;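 note: B-score of the F/F0 ratio slope over 7 to 12 s after thallium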
L major viab = Leishmania major promastigote growth inhibition; 9% of 200,000 active; Leishmania major promastigotes, resazurin fluorescence viability; inhibition, % at 10 µM; AID 1063; in the data active = inhibition above about 50%;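 note: promastigotes grown with compound for 44 hours at 28 °C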
KCC2 sec1 = confirmation of human KCC2 transport modulators; shares compounds with Cl transport mod; HEK293-KCC2, thallium flux, FluoZin2 fluorescence; stronger effect = higher value; normalised thallium flux (F/F0 slope) at 10 µM; 15% of 3,700 active;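 active = thallium flux slope above the same plate's solvent-only control mean plus 3 SD; inconclusive = the two replicate wells disagree; inactive = no significant difference from solvent-only control wells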
KCC2 bumet counter = bumetanide-insensitive thallium flux in KCC2 cells with ouabain, counter-screen | shares compounds with Cl transport mod | HEK293-KCC2 + bumetanide/ouabain, thallium flux FluoZin2; stronger effect = higher value | normalized thallium flux at 10 µM | 49% of 3,700 active;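 active = thallium entry rate above the same plate's blocked-transporter control wells by more than 3 SD; inconclusive = the two repeat wells disagree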;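 note: raw slope of fluorescence over initial fluorescence between 10 and 20 s after thallium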
KCC2 secondary2 = KCC2 (human) modulation, second secondary assay; shares compounds with Cl transport mod; HEK293-KCC2, thallium flux FluoZin2 fluorescence; actives lie on both sides; F/F0 rise rate, 10–20 s post-thallium; normalized thallium flux at 10 µM; 23% of 3,700 active;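 active = thallium flux slope more than 3 SD above or below the plate's solvent-only control mean, mostly below; inconclusive = the two repeat wells disagreed; inactive = no significant shift from solvent-only controls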;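 note: raw slope with 0.1% DMSO as baseline and bumetanide as block control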
HEK counter1 = parental HEK flux effect, counter-screen. thallium flux rate (normalised fluorescence) at 10 µM. AID 1716. HEK293 parental cells, thallium flux FluoZin2, ouabain; baseline-ratio fluorescence slope, 10–20 s after thallium. 46% of 3,700 active. shares compounds with Cl transport mod;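 active = thallium flux rate significantly above the same plate's solvent-only control wells, beyond their mean plus 3 SD; inconclusive = the two replicate wells gave conflicting results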
KCC2 ouabain = KCC2 (human) modulation, ouabain retest. shares compounds with Cl transport mod. HEK293-KCC2, thallium flux FluoZin2 fluorescence; bidirectional: low = inhibitor, high = activator. raw Tl+ flux slope (below DMSO = inhibition, above = activation) at 10 µM. 48% of 3,700 active;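 active = thallium flux slope beyond 3 SD from same-plate DMSO control mean in most replicates, usually higher, sometimes lower; inconclusive = repeat tests gave conflicting results; inactive = no significant difference from controls in most replicates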;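 note: slope of initial-normalized fluorescence between seconds 10 and 20 after thallium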
HEK counter2 = parental HEK flux effect, counter-screen 2. shares compounds with Cl transport mod. HEK293 parental, thallium flux FluoZin-2 fluorescence slope. thallium flux slope at 10 µM. 33% of 3,700 active. AID 1718;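 active = thallium flux slope above the same plate's solvent-control mean plus 3 SD in both duplicate wells; inconclusive = duplicate wells that disagreed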;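 note: run without ouabain in cells lacking the KCC2 cotransporter; slope of fluorescence scaled to its starting value between 10 and 20 s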
Starred values were filed as active, the others as inactive; ? = inconclusive; . = no result shown. Hits are enriched below; roughly 12% of the tested compounds scored in any of these assays.

SMILES	Insulin prom up	Insulin prom inh	Cl transport mod	WT yeast gro inh	ROMK mod	L major viab	KCC2 sec1	KCC2 bumet counter	KCC2 secondary2	HEK counter1	KCC2 ouabain	HEK counter2
COc1ccc2c(c1)OC1=C(C(=O)CCC1)C2C1=C(O)CCCC1=O (stereo not given)	-0.23	-3	-0.68	-3	.	-2	.	.	.	.	.	.
CC(NC(=O)Cc1cccs1)c1ccc2c(c1)OCO2 (stereo not given)	0.2	?	1.7*	1	.	0	0.009	0.0068	0.032	0.0043	0.021	0.011
O=C(O)c1cccc2c(-c3ccccc3)c(-c3ccccc3)[nH]c12	0.85	.	8.6*	.	1.4	.	0.0098	0.023*	0.036	?	?	0.012
COCCNC(C)C(=O)C12CC3CC(CC(C3)C1)C2 (stereo not given)	-0.94	32	9*	-6	.	-2	0.0053	0.0046	0.027	0.0075	0.018	0.01
CCOc1ccc(CC(=N)C2=C(O)CC(C)(C)CC2=O)cc1OCC	.	-53	-4.3*	-6	1.1	-3	0.0075	0.0053	0.031	0.0064	0.02	?
COc1ccc(/C(C)=N/NC(=S)Nc2cc(C)ccc2C)cc1	-0.41	.	25*	67*	-0.017	13	0.0081	0.048*	0.046*	0.036*	0.041*	0.038*
Cc1cc(=O)n2c(C)n[nH]c2n1	1.3	-23	-0.17	-10	.	-7	.	.	.	.	.	.
CC(C)CN(C(=O)CSc1nnnn1C)C1CCS(=O)(=O)C1 (stereo not given)	-1.4	-7	0.033	-10	1.1	-7	.	.	.	.	.	.
CCC(O)(c1ccc(OC)cc1)C(CN1CCOCC1)c1ccccc1 (stereo not given)	-0.29	.	-0.29	-10	0.97	9	.	.	.	.	.	.
O=C(Nc1ccccc1)C1CCCCN1S(=O)(=O)c1ccccc1 (stereo not given)	-0.31	.	0.64	-7	-0.75	7	.	.	.	.	.	.
COc1ccc(/C(N)=N/OC(=O)CSc2ccccc2)cc1	.	-37	.	10	0.37	-7	.	.	.	.	.	.
S=c1[nH]nc(-c2ccco2)n1/N=C/c1ccc(Cl)cc1	-0.52	.	4.1*	42	0.76	-7	0.015*	0.15*	0.032	0.053*	0.074*	0.013*
Cc1nc(NC(=O)CSc2nnc(-c3ccc4c(c3)OCO4)o2)c(Cl)cc1Cl	0.34	-50	-0.097	5	-0.17	-6	.	.	.	.	.	.
C=CC[n+]1c(-c2ccc(Cl)cc2Cl)csc1Nc1c(C)n(C)n(-c2ccccc2)c1=O	-0.79	.	-0.67	24	-0.0056	29	.	.	.	.	.	.
CCc1cc2c(SCC(=O)c3ccccc3)ncnc2s1	.	-66	0.62	23	.	-3	.	.	.	.	.	.
O=C(CCC(=O)OCC(F)(F)C(F)F)Nc1ccc(Cl)cc1	0.24	.	8.3*	15	.	-7	0.0071	0.0051	?	0.0079	0.018	0.0098
COc1ccc(/C=C/C(=O)c2ccc[nH]2)c(OC)c1OC	.	-500	-0.87	1	.	0	.	.	.	.	.	.
CCOC(=O)CSc1nc2ccc(Nc3nc(N4CCOCC4)nc(N4CCOCC4)n3)cc2s1	.	29	-1.3	-4	-2.3	20	.	.	.	.	.	.
COc1ccc(-c2sc(NC(=O)c3ccc(C)cc3)nc2-c2ccc([N+](=O)[O-])cc2)cc1	0.03	20	.	3	.	0	.	.	.	.	.	.
CCCn1c(=S)[nH]c2cc(Cl)ccc21	-0.14	.	55*	.	.	.	0.042*	0.088*	0.049*	0.047*	0.051*	0.045*
CSc1ccccc1NC(=S)Nc1ccccc1C(F)(F)F	-0.11	-44	4.7*	-3	-0.062	-6	0.0075	0.011*	0.033	0.013*	?	0.012
N=c1n(Cc2ccccc2)c2ccccc2n1CC(O)c1ccccc1 (stereo not given)	.	-27	-0.12	18	.	23	.	.	.	.	.	.
CC(CN(C)Cc1nc(Cc2cccc(C(F)(F)F)c2)no1)CN1CCCC1 (stereo not given)	-0.52	-138	0.24	0	.	3	.	.	.	.	.	.
Cc1nnc(N/N=C/c2cc(C)n(-c3ccc(F)cc3)c2C)n1N	.	28	0.13	-2	2.3	24	.	.	.	.	.	.
CCC1=NN2C(=N)/C(=C\c3cccn3-c3ccc(C)c(C)c3)C(=O)N=C2S1	-0.04	0	7*	14	2.3	-11	0.0062	0.048*	0.049*	0.037*	0.042*	0.034*
SMILES	Insulin prom up	Insulin prom inh	Cl transport mod	WT yeast gro inh	ROMK mod	L major viab	KCC2 sec1	KCC2 bumet counter	KCC2 secondary2	HEK counter1	KCC2 ouabain	HEK counter2
O=C(Nc1nc(-c2ccccn2)cs1)C1CC(=O)N(c2ccc3c(c2)OCCO3)C1 (stereo not given)	0.21	14	-3*	-4	-0.31	100*	0.0072	0.0078	0.029	0.0075	0.018*	0.011*
CCCCCCN(C(=O)CCCCCN1C(=O)NC(c2ccc(-c3ccccc3)cc2)C(C(=O)OCc2ccccc2)=C1C)C(C(=O)NCCCC)c1ccccc1 (stereo not given)	.	.	-0.72	.	.	.	.	.	.	.	.	.
CCNC(=S)Nc1ccc2cn[nH]c2c1	.	.	0.98	-13	0.98	-8	.	.	.	.	.	.
CCOC(=O)c1c(-c2ccccc2)csc1NC(=O)CSc1nnnn1C	-1.4	.	-4.7*	16	.	25	0.0054	0.0043	0.028	0.0076	?	?
O=C(CCCSc1nc2sc3c(c2c(=O)[nH]1)CCC3)NCCO	-1	52	-4.2*	-3	.	-5	0.015	0.0047	0.028	0.0073	0.016	0.0098
CC1(C)COCN1S(=O)(=O)c1ccc(C(=O)Nc2nnc(-c3ccc(Cl)s3)o2)cc1	-3.5	.	15*	4	.	99*	?	0.04*	0.039	?	0.035*	0.012
CC1(C)N(O)CC(c2cccs2)=[N+]1[O-]	-0.3	15	2.9*	0	0.16	-5	0.0082	0.0054	0.028	0.0067	0.02	0.0099
CC(=O)Nc1ccc(C(=O)OCc2ccc(Cl)cc2)cc1	0.39	-3	-0.59	-9	0.24	34	.	.	.	.	.	.
N#CCCN(Cc1cccnc1)C(=S)Nc1ccc(OC(F)F)cc1	0.17	-109	0.32	-10	-0.16	-6	.	.	.	.	.	.
COc1cccc(/C=N/N2C(=O)CSC2=S)c1O	0.68	7	3.5*	3	0.39	-8	0.013*	0.016*	0.033	0.01*	?	?
CCc1cc2cccc(C)c2nc1SCC(=O)NNC(=O)c1ccco1	-0.31	25	.	12	.	-10	0.0096	0.01*	0.032	0.011*	0.021	0.011
CNC(=O)c1cc2c(s1)-c1ccccc1CC2	0.13	-15	-2.8	12	0.067	10	.	.	.	.	.	.
COCCSc1ccccc1C(=O)N1CCOCC1	0.87	14	-0.29	12	0.49	-4	.	.	.	.	.	.
